# MOR-DOR inv ag: mu-delta opioid heterodimer inverse agonism | P35372+P41143 | cell-based MOR-DOR heterodimer luminescence | inhibition, % at 9.3 µM | 340,000 compounds, 0.21% hits | AID 504357; in the data active means inhibition above about 22%, passing the limit was not always enough;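 further: 0% = cells with DMSO and 100% = wells without cells with DMSO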
# HTR5A ag ctr: activates human HTR5A in OPRM1-OPRD1 agonist counter-screen; P47898; HTR5A agonist assay, luminescence, cell-based; activation, % at 9.3 µM; 340,000 compounds, 0.61% hits; in the data active means activation mostly above about 9.5%, no sharp cut-off; inactive means mostly below about 7.6%;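 further: 0% = cells with vehicle only and 100% = reference agonist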
# sPLA2-III inh: Blocks human group III sPLA2 activity; Q9NZ20; QFRET BODIPY PC-A2 liposome hydrolysis, fluorescence; inhibition, % at 12.2 µM; 370,000 compounds, 0.56% hits; AID 743126;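 active means inhibition above mean plus 3 SD of compounds lying within the high and low control bounds, cut at about 19% in these data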;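 further: 0% = median of test compound wells and 100% = no enzyme DMSO wells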
# HTR5A inv ag: counter-screen for OPRM1-OPRD1 inverse agonists: human HTR5A inverse agonism. P47898. HTR5A cell line, luminescence. AID 504634. inhibition, % at 9.3 µM. 340,000 compounds, 0.083% hits; in the data active means inhibition mostly above about 23%, no sharp cut-off; inactive means mostly below about 18%;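 further: 0% = cells with DMSO and 100% = no-cell wells with DMSO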
# m5-HT2A agonist: mouse HTR2A agonism via beta-arrestin recruitment | activation, % at 7.6 µM | AID 624169 | 360,000 compounds, 0.66% hits | P35363 | CHO-K1 mHTR2A beta-arrestin complementation, luminescence; percent of 30 µM serotonin response;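 active means activation above a run cutoff, the mean activation of all tested compounds plus 3 SD, cut at about 14% in these data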;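 further: 0% = plate median of compound wells and 100% = 30 µM serotonin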
# Target sequence (P35363 whole entry, looked up): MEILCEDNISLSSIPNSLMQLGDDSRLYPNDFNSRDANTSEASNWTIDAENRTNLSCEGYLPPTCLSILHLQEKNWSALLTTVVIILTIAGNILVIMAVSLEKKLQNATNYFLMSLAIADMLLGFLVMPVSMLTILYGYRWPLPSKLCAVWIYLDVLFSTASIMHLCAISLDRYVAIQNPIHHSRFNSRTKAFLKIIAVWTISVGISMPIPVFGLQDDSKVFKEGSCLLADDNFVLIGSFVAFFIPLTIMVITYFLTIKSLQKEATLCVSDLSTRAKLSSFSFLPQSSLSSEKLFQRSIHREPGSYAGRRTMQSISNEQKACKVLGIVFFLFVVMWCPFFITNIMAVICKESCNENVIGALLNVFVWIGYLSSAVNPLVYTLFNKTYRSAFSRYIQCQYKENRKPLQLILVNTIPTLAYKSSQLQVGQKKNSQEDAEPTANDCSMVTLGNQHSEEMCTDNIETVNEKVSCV
# OPRM1-OPRD1 ag: agonists of human mu-delta opioid receptor heterodimerization | P35372+P41143 | cells, OPRM1-OPRD1 heterodimerization, luminescence | activation, % at 9.3 µM | 340,000 compounds, 0.3% hits | AID 504326; in the data active means activation above about 18%;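 further: 0% = vehicle-treated cells and 100% = reference agonist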
# OPRM1 ag: activates human mu opioid receptor in HTR2A counterscreen; AID 624380; activation, % at 9.3 µM; shares compounds with m5-HT2A agonist; 2,300 compounds, 5.3% hits; U2OS OPRM1 beta-arrestin PathHunter, luminescence; DMSO 0%, DAMGO 9.3 µM 100%;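 active means mean activation above the mean of DMSO-only wells plus 3 SD, cut at about 0.5% in these data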
# m5-HT2A ag conf: mouse HTR2A agonism confirmed. CHO-K1 PathHunter beta-arrestin recruitment, luminescence; DMSO 0%, 30 µM serotonin 100%. activation, % at 7.6 µM. shares compounds with m5-HT2A agonist. 2,300 compounds, 19% hits;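 active means mean activation across triplicates above the hit threshold derived in the original primary screen, cut at about 15% in these data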
# Starred values were filed as active, the others as inactive; . = no result shown. Sampled rows, rich in hits. Any-hit rate of the full collection: about 2.2%.
SMILES,MOR-DOR inv ag,HTR5A ag ctr,sPLA2-III inh,HTR5A inv ag,m5-HT2A agonist,OPRM1-OPRD1 ag,OPRM1 ag,m5-HT2A ag conf
O=C(CCc1ccccc1F)N1CCN(c2ccc(C(F)(F)F)cn2)CC1,-40,8,-4,-10,1,8,.,.
CCn1c(=O)cc(SCC(=O)N2CCN(c3ccccn3)CC2)c2ccccc21,9,0,7,29,-6,-2,.,.
CCOC(=O)C1=NOC(C(C)=O)(C(=O)Nc2cc(C)cc(C)c2)C1 (stereo not given),.,.,-2,.,.,.,.,.
COCC(=O)Nc1cc([N+](=O)[O-])ccc1OC,8,-3,17,-14,44*,-2,-1,-5
CCOC(=O)N1CCN(Cc2ccc(OCC(O)CN3CCCCC3)cc2)CC1 (stereo not given),-3,2,0,-6,33*,1,0,71*
COc1cccc(NC(=S)Nc2ccc(O)cc2)c1,-6,3,6,-12,4,1,.,.
COc1cc(CNCCc2ccccc2)cc(Cl)c1OCc1ccccc1,-74,7,-16,-16,20*,14,1.2*,3
Cc1ccc(-n2c(SCC(=O)NN=Cc3ccc(-c4ccccc4)cc3)nnc2-c2ccccc2)cc1,.,.,6,.,.,.,.,.
COc1ccc(NS(=O)(=O)c2ccc(C)c(C(=O)NCC(c3ccco3)N(C)C)c2)cc1 (stereo not given),-6,9,0,-24,16*,1,0,-3
COc1ccc(C2CC(c3ccccc3)=NN2C(=O)CCC(=O)O)cc1 (stereo not given),2,-4,7,13,0,0,.,.
CCc1ccc(NC(=O)CSc2nc3nc(C)cc(C)n3n2)cc1,12,0,4,-4,18*,-2,0,-2
CN=C1S/C(=C/c2cc(C)n(Cc3ccccc3)c2C)C(=O)N1C,.,.,2,.,.,.,.,.
COc1ccc(OCC(=O)Nc2cccc(OC)c2)cc1,14,5,-7,-20,0,-3,.,.
CN1C(C(=O)NCc2cccc(C(F)(F)F)c2)CC2Cn3c(nc4cc(Cl)c(Cl)cc43)C21 (stereo not given),-8,3,-1,-15,20*,1,0,-5
Cc1cccc(NC(=O)OC2CC3CC2[C@H]2CCCCN2C3)c1 (stereo not given in full),.,.,0,.,.,.,.,.
COc1ccc(CN2C(=O)C(CC(=O)NC3CCCC3)CC(C(=O)N(C)C)=C2C)cc1 (stereo not given),.,.,7,.,30*,.,-1,-2
Cc1ccc(S(=O)(=O)NC(=O)NCc2ccccn2)cc1,-20,5,-1,-12,14*,3,-1,-3
CN(C)Cc1ccccc1Sc1ccc2c(c1)CCCC2,.,.,-4,.,-10,.,.,.
CCCn1c(N)c(C(=O)CSc2nnc(-c3cccs3)n2C2CC2)c(=O)[nH]c1=O,10,-1,-2,3,28*,-2,-1,47*
Cn1c(N)c(C(=O)Nc2c(Cl)cccc2Cl)sc1=S,-13,-2,3,1,20*,3,0,1
O=C(Cc1ccccc1)N1CCN(c2ncccn2)CC1,7,-3,-2,-5,-1,-1,.,.
Cc1cccc(OC[C@@H](O)CN2CCC(C(O)(c3ccccc3)c3ccccc3)CC2)c1,.,.,-12,.,.,.,.,.
COc1ccc(CNC(=O)O[C@H]2CC[C@@]34CCCN3C(=O)CCC[C@H]4[C@H]2C)cc1,.,.,2,.,.,.,.,.
O=C(CCc1ccccc1)N[C@H]1[C@H](OCc2ccccc2)CCC[C@@]12C(=O)N(Cc1ccccc1)c1ccc(-c3ccccn3)cc12,.,.,2,.,.,.,.,.
C[C@@H]1COc2cc(Br)ccc2S(=O)(=O)N1Cc1cn(Cc2ccc(Cl)cc2)nn1,.,.,1,.,.,.,.,.
SMILES,MOR-DOR inv ag,HTR5A ag ctr,sPLA2-III inh,HTR5A inv ag,m5-HT2A agonist,OPRM1-OPRD1 ag,OPRM1 ag,m5-HT2A ag conf
CCOC(=O)Cn1cc(CN2CCS(=O)(=O)N(Cc3ccc(C)cc3)C(C(=O)OC)C2)nn1 (stereo not given),.,.,4,.,.,.,.,.
CCC(=O)N1c2ccc(S(=O)(=O)N3CCCCC3)cc2CC1C (stereo not given),11,1,3,-4,-1,-2,.,.
Cn1ncc2c(Nc3ccc(O)cc3)nc(Cl)nc21,12,-1,-2,3,18*,-2,-1,-3
Cc1cccc(-c2nsc(SCC(=O)Nc3nccs3)n2)c1,-45,6,-1,-28,18*,8,0,-2
CC(C)(C)c1ccc(S(=O)(=O)N2CCCC(C(=O)N3CCN(Cc4ccccc4)CC3)C2)cc1 (stereo not given),.,.,-7,.,.,.,.,.
COc1ccc(C(=O)CNc2ccccc2CO)cc1,16,0,4,1,-5,-3,.,.
Cc1cc(OCC(C)CN2CCC(C(O)(c3ccccc3)c3ccccc3)CC2)ccc1Br (stereo not given),.,.,-10,.,.,.,.,.
COc1ccc(CCNC(=O)c2ccco2)cc1OC,7,1,2,-4,3,-1,.,.
NC(=O)c1nc(C(=O)N2CCN(c3ccccc3)CC2)c2ccccc2n1,14,4,6,-11,18*,-2,-1,-6
CCc1nc2c(OCC(=O)C(C)(C)C)cccn2c1N(C)C(=O)CC(C)C,.,.,-5,.,16*,.,-1,-3
Cc1cc(NC(=O)c2cc(-c3ccccn3)nc3ccc(Br)cc23)no1,9,1,3,-3,4,-2,.,.
CC(=Cc1ccccc1)C=C1SC(=S)N(CCCC(=O)Nc2ccc(C(=O)O)c(O)c2)C1=O,.,.,-33,.,-4,.,.,.
COc1ccc(N2CCN(C(=O)c3ccc(CNS(=O)(=O)c4cc(C)ccc4C)cc3)CC2)cc1,15,2,-28,14,25*,-4,0,0
O=C(NCc1ccc(F)cc1)C(=O)NCC1OCCN1C(=O)c1ccc(Cl)cc1 (stereo not given),0,5,-4,-16,24*,0,-1,-4
COc1cccc(CNC(=O)Cn2c(-c3ccccc3)cc(C(C)=O)c2C)c1OC,.,.,-1,.,.,.,.,.
COc1cccc(CNCCNC(=O)c2nonc2N)c1,-1,2,2,3,19*,0,-1,-5
N#Cc1c(-c2ccccc2)[nH]c(=S)[nH]c1=O,0,5,13,-15,22*,0,-1,-4
Cc1cc(Cl)nc(-n2nc(C)cc2C)n1,.,.,0,.,16*,.,-1,-3
O=C(COC(=O)CCC(=O)c1ccc(Cl)cc1)NCCc1ccccc1,9,-1,-10,-11,18*,-2,-1,-4

# Screening data from PubChem.
